# In PubChem BioAssay (NCI):
# About 83,000 compounds went through this panel and 20% of them were active in at least one assay; those are over-represented in the sample as a whole.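 Method: cells in 96-well plates; compound added at one concentration; 48 h incubation; percent growth measured; values under 10 scored active.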 Values without a mark were called inactive. Active and inactive are the calls of the source.
# Columns and labels:
# Assay in all cases: NCI-60 one-dose screen, 48 h (100 = growth as untreated, 0 = no growth, -100 = all killed)
# Conditions in all cases: 10 µM
# DU-145 prostate = test system: DU-145 prostate
# K-562 leukemia = test system: K-562 leukemia
# MALME-3M melanoma = test system: MALME-3M melanoma
# MDA-MB-231 breast = test system: MDA-MB-231 breast
# RXF 393 renal = test system: RXF 393 renal
# SF-268 CNS = test system: SF-268 CNS
# SF-295 CNS = test system: SF-295 CNS
# SF-539 CNS = test system: SF-539 CNS
# UACC-257 melanoma = test system: UACC-257 melanoma
# M14 melanoma = test system: M14 melanoma
# HCT-15 colon = test system: HCT-15 colon
# HT29 colon = test system: HT29 colon
# SNB-75 CNS = test system: SNB-75 CNS
# SNB-19 CNS = test system: SNB-19 CNS
# U251 CNS = test system: U251 CNS
# PC-3 prostate = test system: PC-3 prostate
# SK-MEL-5 melanoma = test system: SK-MEL-5 melanoma
# UACC-62 melanoma = test system: UACC-62 melanoma
# LOX IMVI melanoma = test system: LOX IMVI melanoma
# SK-MEL-28 melanoma = test system: SK-MEL-28 melanoma
SMILES,growth (DU-145 prostate),growth (K-562 leukemia),growth (MALME-3M melanoma),growth (MDA-MB-231 breast),growth (RXF 393 renal),growth (SF-268 CNS),growth (SF-295 CNS),growth (SF-539 CNS),growth (UACC-257 melanoma),growth (M14 melanoma),growth (HCT-15 colon),growth (HT29 colon),growth (SNB-75 CNS),growth (SNB-19 CNS),growth (U251 CNS),growth (PC-3 prostate),growth (SK-MEL-5 melanoma),growth (UACC-62 melanoma),growth (LOX IMVI melanoma),growth (SK-MEL-28 melanoma)
COc1c(-c2c3sc(=O)[nH]c3nc3c2c(=O)[nH]n3C(C)C)cc2c(c1OC)OCO2,108%,86%,80.3%,108%,110%,102%,88.3%,94.8%,99.7%,93.8%,99.6%,102%,92.7%,98.7%,97.9%,92.6%,102%,99.4%,92.3%,112%
O=C(/C=C/c1ccc(Cl)cc1)c1ccc(Br)cc1,101%,97.5%,102%,102%,114%,102%,95.9%,94%,106%,100%,90.4%,73.7%,101%,99%,89.4%,97.4%,105%,92.6%,83.4%,96.5%
COc1ccc(-c2nc(-c3ccccc3)c(-c3ccccc3)[nH]2)cc1OC1CCCC1,86.4%,31.6%,103%,18.7%,13.7%,73.7%,52.9%,63.3%,79.9%,56.1%,19.8%,35.5%,70.5%,66.4%,39.1%,50.1%,67.7%,57%,24.3%,79.4%
O=C(c1ccccc1)C(Nc1ccccc1)c1ccccc1 (stereo not given),100%,90.5%,90%,89.7%,103%,93.1%,90.7%,96.7%,93.4%,97.5%,97.8%,86.4%,79.6%,101%,89.6%,75.5%,85.6%,74.9%,86%,99%
O=C(O)CN1C(=O)C=CC1=O,104%,96.4%,97.7%,107%,98.9%,94.4%,103%,96.2%,115%,106%,100%,104%,103%,106%,102%,99.8%,101%,103%,102%,123%
COc1cc(-c2cc(/C=C/C(C)=O)[nH]n2)cc(OC)c1OC,77%,46.6%,67.5%,78.8%,89.4%,82.4%,76%,93.4%,79.9%,84.9%,65.7%,66.6%,84.7%,69.1%,56.6%,71.3%,79%,84.6%,62%,97.4%
N#C/C(=C/c1cc([N+](=O)[O-])ccc1Cl)C(N)=O,92.7%,38.8%,99%,111%,99.2%,96.4%,98.1%,101%,97.8%,88.8%,83.4%,80.3%,88.9%,99.7%,93.6%,88.7%,98.8%,104%,68.8%,105%
Cc1cnc(C=O)c2cccc([N+](=O)[O-])c12,92.3%,51.3%,81.1%,93.4%,93.1%,88.5%,89.9%,90.1%,107%,95.9%,70.7%,79.1%,69.6%,99.2%,91.9%,79.9%,95.5%,103%,72.1%,111%
O=C1CC[C@@H](C(=O)N[C@H]2CSSC[C@@H](C(=O)NCCc3ccccc3)NC(=O)[C@H](Cc3ccccc3)NC(=O)[C@@H]3CCCN3C(=O)[C@@H]3CCCN3C2=O)N1,110%,90.6%,110%,90.1%,103%,106%,98.8%,94.2%,99.1%,97.8%,102%,102%,92.7%,102%,96.8%,84.1%,100%,94.6%,94.1%,102%
CC(=O)N(O)c1ccc(/C=C/c2ccccc2)cc1,3.54% (active),73.3%,94%,48.7%,-11% (active),12.4%,-26.7% (active),33.6%,-6.82% (active),46.2%,62.7%,47%,16%,32.3%,14.1%,36.1%,73.7%,32.2%,25.9%,75.4%
CC1(C)CNC(=O)N1,110%,98.1%,95.2%,100%,108%,103%,98.7%,98.9%,99.8%,94.1%,98.8%,94.6%,94.4%,103%,97.4%,93.3%,82.6%,95.9%,107%,114%
Cc1ccc(-c2cc(-c3cccc(Nc4ccnc5cc(Cl)ccc45)c3)nc3nc(N)[nH]c(=O)c23)cc1,105%,28.1%,108%,103%,90.9%,91.2%,102%,97.5%,102%,106%,99.4%,97.5%,76.9%,84.8%,88.5%,95.8%,99%,97.7%,92.8%,110%
COc1cccc(C2(C)Nc3ccccc3-c3nc4ccccc4n32)c1 (stereo not given),112%,100%,108%,101%,111%,110%,94.6%,105%,110%,102%,105%,113%,103%,105%,101%,109%,101%,102%,101%,107%
C=CCn1c(C)nc2cc(Nc3nc(Nc4ccc5nc(C)n(CC=C)c5c4)c4ccccc4n3)ccc21,-96% (active),-27.7% (active),-68.3% (active),-85.8% (active),-97.4% (active),-69.8% (active),-86.6% (active),-95.8% (active),-79.8% (active),-88% (active),-76.2% (active),-69.4% (active),-96.7% (active),-66.1% (active),-90.7% (active),-91.7% (active),-95.2% (active),-83.3% (active),-83.3% (active),-88% (active)
C[C@@H]1N=C(c2ccc(Br)cc2)Nc2nc3ccccn3c2C1=O,87.7%,24.3%,51.8%,52.7%,68.2%,83.4%,40.9%,74.6%,69.9%,31.8%,30.7%,17.5%,50.2%,82.6%,54%,63.2%,31.9%,49.2%,52.4%,66.2%
